# Only a selection was taken, and hits are over-represented in it overall.
# AmpC inh no detg: inhibitors of E. coli AmpC beta-lactamase without detergent. Potency, µM (series often up to 57.1 µM), for inactives: at the top dose activity change, negative = inhibition, hits mostly inhibitors. AID 485341. hit rate 0.52% among 330,000. P00811. AmpC nitrocefin hydrolysis, absorbance 480 nm, 0.0001% Triton;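 further: potency means the concentration at half of the fitted maximal effect; plate controls were no compound for no effect and no enzyme for full effect; nearly all actives have a fitted effect of over 20% in size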
# Target sequence (P00811 whole entry, looked up): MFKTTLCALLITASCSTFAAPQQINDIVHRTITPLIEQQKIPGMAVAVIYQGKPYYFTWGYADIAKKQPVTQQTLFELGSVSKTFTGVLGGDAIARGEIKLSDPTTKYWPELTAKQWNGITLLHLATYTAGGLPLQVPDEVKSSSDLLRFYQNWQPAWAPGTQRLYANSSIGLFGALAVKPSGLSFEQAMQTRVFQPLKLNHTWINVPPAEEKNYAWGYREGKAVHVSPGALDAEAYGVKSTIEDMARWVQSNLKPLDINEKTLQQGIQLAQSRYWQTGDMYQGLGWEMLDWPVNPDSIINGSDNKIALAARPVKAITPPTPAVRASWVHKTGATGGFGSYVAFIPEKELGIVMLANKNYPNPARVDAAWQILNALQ
#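 AmpC (5.3 nM in the dispensed reagent) in 20 mM phosphate pH 7.0 with 0.01% (detergent screen) or 0.0001% Triton X-100 was preincubated with compounds for 15 min at room temperature. Nitrocefin was then added from an 800 uM solution, and hydrolysis was followed at 480 nm.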
# CHX counter: counter-screen for Shiga toxin inhibitors: cycloheximide protein synthesis inhibition; cell reporter, cycloheximide protein synthesis inhibition counterscreen; max response, %; hit rate 12% among 300,000; in the data active means max response mostly above about 13%, no sharp cut-off; inactive means mostly below about 14%; further: read at 38.3 µM for the half of the compounds with a filed dose; 0% is about no effect
# Shiga toxin inh: blocks Shiga toxin action in Vero cells | hit rate 9.2% among 290,000 | Vero cells, Shiga toxin protein synthesis inhibition reporter | inhibition, % at 38.7 µM; in the data active means inhibition mostly above about 28%, no sharp cut-off; inactive means mostly below about 43%; further: 0% is about no effect
# AmpC detergent: blocks E. coli AmpC beta-lactamase in detergent assay | P00811 | Potency, µM (doses to about 114 µM), for the others: at the highest dose activity change, negative = inhibition, actives largely listed as inhibitors | AID 485294 | hit rate 0.041% among 370,000 | AmpC hydrolysis of nitrocefin, absorbance 480 nm, 0.01% Triton;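 further: potency means the concentration at half of the fitted maximal effect; 0% = no-compound wells and -100% = no-enzyme wells; nearly all actives have a fitted effect of over 25% in size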
#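 20 mM phosphate pH 7.0 + 0.01% (detergent screen) or 0.0001% Triton X-100; 5.3 nM AmpC reagent; cpd preinc 15 min RT; nitrocefin (800 uM stock) to start; A480 q20 s × 4 min; Activity was normalised to no-enzyme and no-compound control wells.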
# SARS PLP yeast: blocks SARS-CoV papain-like protease in a yeast assay; S. cerevisiae expressing SARS-CoV PLpro, growth rescue; Potency, µM (titrated, usually from 32.9 µM), inactives show at the highest dose activity, positive = growth rescue, most hits filed as activators; hit rate 0.19% among 330,000; calls by dose curve; further: potency means the concentration at half of the fitted maximal effect; 0% is about no effect; nearly all actives have a fitted effect of over 55% in size
# AMA1-RON2 inh: disrupts binding of P. falciparum AMA1 to RON2; AlphaScreen AMA1-biotinylated RON2 peptide binding; Potency, µM (titrated, usually from 58.2 µM), without a hit: at the highest dose activity change, negative = inhibition, hits mostly inhibitors; hit rate 0.2% among 360,000;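 further: potency means the concentration at half of the fitted maximal effect; 0% = vehicle wells and -100% = peptide control; nearly all actives have a fitted effect of over 45% in size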
#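 AMA1 (3D7) with his tag at 25 nM final met compounds first, then biotinylated RON2 peptide at 25 nM; detection used donor plus acceptor beads, 10 µg/mL apiece, read by AlphaScreen after 30 min at room temperature.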
# * hit, by the source's call; ? = inconclusive; nt = no result shown; [ ] = remark or other dose. Unless noted, the call rests on the fitted dose curve; in most records, active means well fitted curve in the direction sought with a large enough effect; inconclusive means small, poorly fitted or top-dose-only effect, or another doubt; inactive means no such curve, though single readings can be large; an effect the other way counts as inactive or inconclusive.
SMILES,AmpC inh no detg,CHX counter,Shiga toxin inh,AmpC detergent,SARS PLP yeast,AMA1-RON2 inh
O=C(/C=C/c1ccco1)Nc1nnc(-c2ccco2)s1,-19.1%,14.4*,48.0,1.0%,-0.4%,-2.3%
O=C1CCC2(CCCCC2)N1,nt,nt,nt,nt,nt,13.1%
CC(C)(C)C(=O)c1cnc(Nc2ccccc2Cl)s1,nt,58.6*,67.4*,-7.5%,nt,-6.5%
COc1ccc(-c2csc(C(O)c3ccccc3)n2)cc1 (centres undefined),nt,nt,nt,nt,nt,9.2%
CC1CCCC(C)N1/N=C/C=C/c1ccccc1[N+](=O)[O-] (centres undefined),-14.2%[11.4 µM],38.4*,69.2*,-11.3%,-1.7%,15.8µM*
CC1CCN(c2oc(-c3ccccc3Cl)nc2C#N)CC1,-10.7%,36.6*,99.4*,?,-10.2%,?
O=C(Cc1ccccc1)Nc1sc2c(c1C(=O)Nc1ccccc1)CCCCC2,nt,nt,nt,2.2%,nt,nt
COCC(=O)Nc1nc(-c2ccc(-c3ccccc3)cc2)cs1,0.0%,64.7*,80.9*,1.9%,3.8%,-5.7%
Cc1cc(NC(=O)c2ccccc2[N+](=O)[O-])ccc1Br,-33.6%,50.5*,133.9*,-0.5%,-6.1%,0.0%
COc1ccccc1OCc1nc2ccccc2[nH]1,-17.6%,52.1*,51.1*,-14.9%,2.1%,7.1%
CC(C)C1Oc2ccccc2N(CC(=O)N2CCOCC2)C1=O (centres undefined),-5.3%,-4.3,-4.5,3.1%,4.1%,7.4%
COc1ccc(C(=O)Nc2ccc(N3CCN(C)CC3)cc2)cc1,-10.4%,47.9*,nt,-4.6%,-3.4%,1.2%
COc1ccc(-c2nc3n(c2C)Cc2ccccc2-3)cc1,-18.7%,39.1*,129.6*,2.9%,-0.7%,-9.5%
CCOc1cccc(C(=O)NC2CCCCC2)c1,-9.2%,29.6*,101.1*,?,3.8%,-1.7%
CCOC(=O)c1sc2nc(NC(=O)C3CC3)sc2c1C,-16.6%,7.1,3.4,-14.0%,11.7%,1.9%
Cc1nc(-c2ccccc2)sc1C1(C)CC(c2cccc(F)c2)=NO1 (centres undefined),nt,nt,nt,nt,nt,3.3%
CC(=O)NC1CCC(OC(=O)Nc2ccccc2)CC1 (centres undefined),nt,nt,nt,nt,nt,11.6%
CC(=O)Nc1ccc(S(=O)(=O)NNC(=O)c2ccc([N+](=O)[O-])cc2)cc1,-22.9%,-1.1,-11.3,-1.4%,18.2%,2.8%
O=C1NC(c2ccccc2Cl)Nc2ccccc21 (centres undefined),-6.2%,-3.6,-27.1,?,4.5%,-1.1%
Cc1n[nH]c(=O)n1-c1cccc(C(F)(F)F)c1,0.5%,-2.3,-5.5,-2.3%,4.4%,16.3%
Cc1cccc(C(=O)n2nc(-c3cccnc3)nc2NCc2ccccc2)c1,nt,nt,nt,-6.2%,nt,nt
O=C(NCCC(c1ccccc1)c1ccco1)c1cccs1 (centres undefined),-18.2%,38.3*,118.0*,3.4%,-19.6%,-5.7%
O=C(N/N=C/c1ccsc1)c1ccc2ccccc2n1,-31.8%,40.7*,73.8*,1.2%,-10.9%,0.3%
O=C(CCCC1=NS(=O)(=O)c2ccccc2N1)N1CCC2(CC1)OCCO2,-26.6%,-3.0,-4.8,0.8%,-2.5%,6.3%
CCOc1ccc(-n2c(=S)sc3c(=O)[nH]c(SCC(=O)N4CCC(C)CC4)nc32)cc1,-22.6%,-1.1,-6.1,0.4%,7.6%,-1.0%
SMILES,AmpC inh no detg,CHX counter,Shiga toxin inh,AmpC detergent,SARS PLP yeast,AMA1-RON2 inh
COc1cccc(/C=N/n2c(C)nc3ccccc32)c1OC,32.5%,20.8,37.9*,1.5%,-8.1%,6.5%
COC(=O)c1cccc(NC(=O)N(C)CCc2c(C)nn(C)c2C)c1,nt,nt,nt,-5.8%,nt,nt
COc1cccc2c(=O)n(CC(=O)NC3CCCC3)ccc12,-7.6%,24.1*,48.6,?,8.0%,11.9%
O=C1S/C(=C\c2ccc(N3CCOCC3)o2)C(=O)N1Cc1c(F)cccc1Cl,-8.4%,-2.2,-9.0,-1.7%,-3.6%,4.0%
CCC1Oc2ccccc2C(=O)N(CC(=O)c2ccc3c(c2)OCCO3)C1=O (centres undefined),-22.2%,34.1*,46.1,-1.2%,-9.2%,11.0%
Cc1ccc(/C(N)=N/OC(=O)N2CCOCC2)cc1,-12.7%,22.2*,16.3,-1.9%,-8.5%,10.7%
O=C1NC(=S)NC(=O)C12C(c1ccc(F)cc1)NC(=S)NC2c1ccc(F)cc1 (centres undefined),-12.5%,-4.9,-15.3,-2.0%,0.7%,-9.0%
CC(C)C[C@H]1CN([C@@H](Cc2ccccc2)CN2CCC[C@@H]2CN2C(=O)C(=O)NC[C@@H]2Cc2ccccc2)C(=O)C(=O)N1CCc1ccccc1,nt,nt,nt,nt,nt,-10.3%
O=C(/C=C/c1ccco1)NC1=NCCS1,-17.4%,61.1*,42.7*,0.6%,-3.0%,4.9%
CCC(CC)C(=O)Nc1cccc(/C(C)=N/NC(=O)c2ccccc2Cl)c1,4.1%,16.0*,29.5,-7.3%,4.2%,58.9%
COc1cc(C(C(=O)NC2CCCCC2)N(C(=O)Cc2c[nH]c3ccccc23)c2ccc(C)cc2)cc(OC)c1OC (centres undefined),65.6%,-0.8,-15.7,-14.9%,-6.1%,-19.0%
O=C(NCC(c1ccc2c(c1)OCO2)N1CCOCC1)C(=O)Nc1ccccc1 (centres undefined),nt,nt,nt,1.7%,nt,nt
COC(=O)c1sccc1NC(=O)Nc1cccc([N+](=O)[O-])c1,-29.5%,1.8,-3.3,?,11.1%,-9.2%
O=C(N/N=C/c1ccsc1)C1CC1,21.7%,30.4,26.0,2.2%,-0.4%,34.3%
CC(C)(C)c1ccc(C(=O)NC(=S)N2CCCC2)cc1,-7.0%,32.3*,28.3,1.7%,-4.4%,91.0%
CCN(C(=O)COC(=O)c1ccc2c(c1)OCO2)c1ccc(F)cc1,2.3%,nt,nt,nt,-1.6%,4.6%
CN1CCN(c2ccc(NC(=O)COc3ccccc3)cc2Cl)CC1,60.2%,44.0*,82.6*,-9.3%,2.5%,16.6%
COc1ccc2nc(N=NC3=C(O)CC(C)(C)CC3=O)sc2c1,-25.2%,27.5*,43.5,5.9%,18.5%,18.3%
N#C/C(=C\c1ccc(N2CCOCC2)o1)C(=O)NC1CCCCC1,4.7%,22.7*,46.0*,-6.0%,0.3%,-6.0%
COC(=O)c1cccc2nc3c(C(C)O)cccc3nc12 (centres undefined),-1.6%,8.1*,21.7,-3.3%,0.9%,0.8%
COC(=O)CC1C(=O)NCCN1C(=O)c1ccccc1 (centres undefined),-11.7%,-3.3,-12.2,?,-4.2%,-19.2%
O=C(Nc1cccc(-c2ccc(N3CCOCC3)nn2)c1)c1cccc(Cl)c1,nt,nt,nt,nt,nt,-2.6%
O=C(NNC(=O)C1C2CCC(C2)C1C(=O)O)c1cccc(Cl)c1 (centres undefined),-31.0%,19.4*,57.6,-3.6%,-0.6%,15.6%
COc1ccc(NC(=O)C2C3C=CC4(O3)C2C(=O)N(CCN2CCCCC2C)C4C(=O)NC2CCCC(C)C2C)cc1 (centres undefined),154.0%,-0.7,-7.4,-14.1%,-0.5%,-10.1%

# From PubChem
